According to publication PMC11062922 (Nature Chemical Biology, 2023):
Like-named read-outs stand apart in the source and are kept apart here.

Legend:
Set-up in all cases: species or system human, MV4-11 + K-562 + COLO205 + SK-N-BE2 + OVCAR-8
LATS1 = conditions: read-out: apparent Kd, n = 1
PKN1 = conditions: read-out: apparent Kd, n = 1
PKN3 = conditions: read-out: apparent Kd, n = 1
SIK2 = conditions: read-out: apparent Kd, n = 1
CDK16 = conditions: read-out: apparent Kd, compound concentrations: 100 nM and 1000 nM (sheet 'Samples'), n = 1
CDK17 = conditions: read-out: apparent Kd, compound concentrations: 100 nM and 1000 nM (sheet 'Samples'), n = 1
MAPK9 = conditions: read-out: apparent Kd, compound concentrations: 100 nM and 1000 nM (sheet 'Samples'), n = 1
MARK3 = conditions: read-out: apparent Kd, n = 1
MARK4 = conditions: read-out: apparent Kd, n = 1
ADCK1 = conditions: read-out: apparent Kd, n = 1
PRKD3 = conditions: read-out: apparent Kd, n = 1
STK4 = conditions: read-out: apparent Kd, n = 1
PLK4 = conditions: read-out: apparent Kd, compound concentrations: 100 nM and 1000 nM (sheet 'Samples'), n = 1
PTK2 = conditions: read-out: apparent Kd, compound concentrations: 100 nM and 1000 nM (sheet 'Samples'), n = 1
CDK7 = conditions: read-out: apparent Kd, compound concentrations: 100 nM and 1000 nM (sheet 'Samples'), n = 1
PRKAG1 = conditions: read-out: apparent Kd, n = 1
PTK2B = conditions: read-out: apparent Kd, compound concentrations: 100 nM and 1000 nM (sheet 'Samples'), n = 1
RPS6KA6 = conditions: read-out: apparent Kd, compound concentrations: 100 nM and 1000 nM (sheet 'Samples'), n = 1
PRKCD = conditions: read-out: apparent Kd, n = 1
RIOK2 = conditions: read-out: apparent Kd; compound concentrations: 100 nM and 1000 nM (sheet 'Samples'), CATDS: 8.1231795228866102E-3; n = 1
[1] = compound concentrations:100 nM and 1000 nM (sheet 'Samples')

For `CCn1c(-c2nonc2N)nc2c(C#CCN)ncc(OCCCN)c21.O=C(O)C(F)(F)F` [GSK561866B], the potency estimated from few doses (LATS1; compound concentrations: 100 nM and 1000 nM (sheet 'Samples'), CATDS: 0.187665654048491) was 38.9 nM, the potency estimated from few doses (PKN1; compound concentrations: 100 nM and 1000 nM (sheet 'Samples'), CATDS: 0.15879588217707499) was 65.5 nM and the potency estimated from few doses (PKN3; compound concentrations: 100 nM and 1000 nM (sheet 'Samples'), CATDS: 0.49894757840635401) was 5.21 nM.

`CCOc1nccc2c1nc(-c1nonc1N)n2CC` [SB-737198] was tested, and the potency estimated from few doses (PKN3; compound concentrations: 100 nM and 1000 nM (sheet 'Samples'), CATDS: 0.243522946677111) was 869 nM and the potency estimated from few doses (SIK2; compound concentrations: 100 nM and 1000 nM (sheet 'Samples'), CATDS: 0.197359346007206) was 1500 nM.

`CNCC#Cc1c(F)ccc2c1/C(=C/c1[nH]ccc1OC)C(=O)N2.Cl` [RO0281601-001] was tested, and the potency estimated from few doses (CDK16; CATDS: 5.4243920353091599E-2) was 173 nM, the potency estimated from few doses (CDK17; CATDS: 2.8122134627670499E-2) was 838 nM and the potency estimated from few doses (LATS1; compound concentrations: 100 nM and 1000 nM (sheet 'Samples'), CATDS: 3.7561417632614502E-2) was 394 nM. For the same compound, the potency estimated from few doses (MAPK9; CATDS: 2.4377657095079101E-2) was 1310 nM, the potency estimated from few doses (MARK3; compound concentrations: 100 nM and 1000 nM (sheet 'Samples'), CATDS: 2.1082964771659999E-2) was 2280 nM and the potency estimated from few doses (MARK4; compound concentrations: 100 nM and 1000 nM (sheet 'Samples'), CATDS: 2.40121909495257E-2) was 1380 nM. The potency estimated from few doses (SIK2; compound concentrations: 100 nM and 1000 nM (sheet 'Samples'), CATDS: 2.5744963506260699E-2) was 1090 nM.

In the case of `Cc1cccc(Nc2nc(N[C@H]3CCNC3)ncc2C(N)=O)c1.Cl` [GSK2197149A], the potency estimated from few doses (ADCK1; [1]) is reported as 1560 nM, the potency estimated from few doses (PRKD3; [1]) is reported as 1890 nM and the potency estimated from few doses (SIK2; [1]) is reported as 603 nM. For the same compound, the potency estimated from few doses (STK4; [1]) was 1490 nM.

Compound `CN(c1ccc(NC(=O)NCCN2CCOCC2)cc1)c1ccnc(Nc2ccc(CS(C)(=O)=O)cc2)n1.Cl` [GW830365A] has a potency estimated from few doses (ADCK1; compound concentrations: 100 nM and 1000 nM (sheet 'Samples'), CATDS: 4.75269778892356E-2) of 1550 nM and a potency estimated from few doses (PLK4; CATDS: 4.9779081320457601E-2) of 1320 nM.

In the case of `Cl.Cl.NC(CNC(=O)c1cc(Br)c(-c2ccnc3[nH]ccc23)s1)c1ccccc1.NC(CNC(=O)c1cc(Br)c(-c2ccnc3[nH]ccc23)s1)c1ccccc1` (stereo not drawn) [GSK1322949A], the potency estimated from few doses (PKN1; compound concentrations: 100 nM and 1000 nM (sheet 'Samples'), CATDS: 2.3359167172179899E-2) is reported as 2380 nM and the potency estimated from few doses (PTK2; CATDS: 3.2827232082793402E-2) is reported as 993 nM.

`Cc1ccccc1-n1ncc(C(=O)c2ccccc2)c1N` [RO1151248-000] showed a potency estimated from few doses (CDK7; CATDS: 3.2970650229379797E-2) of 492 nM, a potency estimated from few doses (PKN1; compound concentrations: 100 nM and 1000 nM (sheet 'Samples'), CATDS: 1.7045557740064301E-2) of 2350 nM and a potency estimated from few doses (PLK4; CATDS: 2.3524551530655802E-2) of 946 nM. The potency estimated from few doses (PRKAG1; compound concentrations: 100 nM and 1000 nM (sheet 'Samples'), CATDS: 2.5293867995276598E-2) was 809 nM, the potency estimated from few doses (PTK2B; CATDS: 3.03657064915384E-2) was 568 nM and the potency estimated from few doses (PTK2; CATDS: 2.47359073742957E-2) was 848 nM. For the same compound, the potency estimated from few doses (RPS6KA6; CATDS: 3.3090095643126802E-2) was 489 nM and the potency estimated from few doses (SIK2; compound concentrations: 100 nM and 1000 nM (sheet 'Samples'), CATDS: 2.40988460516664E-2) was 897 nM.

With `CCN(CC)Cc1ccc(Nc2nccc(-c3cnn4ncccc34)n2)cc1` [GW780056X] the potency estimated from few doses (ADCK1; compound concentrations: 100 nM and 1000 nM (sheet 'Samples'), CATDS: 2.0575256748511801E-2) was 1200 nM, the potency estimated from few doses (CDK16; CATDS: 4.3242463436831802E-2) was 196 nM and the potency estimated from few doses (CDK17; CATDS: 2.15986885679498E-2) was 1030 nM. The potency estimated from few doses (CDK7; CATDS: 2.0395381874141399E-2) was 1240 nM and the potency estimated from few doses (PRKD3; compound concentrations: 100 nM and 1000 nM (sheet 'Samples'), CATDS: 3.09987339896893E-2) was 398 nM.

Work on `CCn1c(-c2cccnc2O)nc2cnccc21` [SB-736715] yielded a potency estimated from few doses (CDK16; CATDS: 1.2342830833646699E-2) of 2030 nM, a potency estimated from few doses (CDK17; CATDS: 1.55525424836102E-2) of 1200 nM and a potency estimated from few doses (MAPK9; CATDS: 1.25360352526476E-2) of 1950 nM. The potency estimated from few doses (PLK4; CATDS: 1.6109346407018599E-2) was 1120 nM, the potency estimated from few doses (PRKAG1; compound concentrations: 100 nM and 1000 nM (sheet 'Samples'), CATDS: 1.40543588651099E-2) was 1490 nM and the potency estimated from few doses (PRKCD; compound concentrations: 100 nM and 1000 nM (sheet 'Samples'), CATDS: 1.16308056787147E-2) was 2390 nM. For the same compound, the potency estimated from few doses (RPS6KA6; CATDS: 1.6792269740451799E-2) was 1030 nM and the potency estimated from few doses (STK4; compound concentrations: 100 nM and 1000 nM (sheet 'Samples'), CATDS: 1.39715497774644E-2) was 1510 nM.

`CCn1c(-c2nonc2N)nc2c(C#CC(C)(C)O)nc(O[C@@H](CN)c3ccccc3)cc21.O=C(O)C(F)(F)F` [GSK1007102B] showed a potency estimated from few doses (ADCK1; [1]) of 788 nM, a potency estimated from few doses (LATS1; [1]) of 23.2 nM and a potency estimated from few doses (MARK3; [1]) of 163 nM. It also gave a potency estimated from few doses (MARK4; [1]) of 768 nM, a potency estimated from few doses (PKN1; [1]) of 37.6 nM and a potency estimated from few doses (PKN3; [1]) of 2.06 nM. For the same compound, the potency estimated from few doses (PRKAG1; [1]) was 765 nM and the potency estimated from few doses (PRKCD; [1]) was 173 nM.

With `O=C(O)C(F)(F)F.O=c1[nH]ccc2nc(N[C@@H]3CCNC3)nc(Nc3ccc4c(c3)S(=O)(=O)CC4)c12` [GSK2181306A] the potency estimated from few doses (ADCK1; compound concentrations: 100 nM and 1000 nM (sheet 'Samples'), CATDS: 1.2751360912585E-2) was 448 nM, the potency estimated from few doses (CDK16; CATDS: 1.11902252687631E-2) was 620 nM and the potency estimated from few doses (CDK17; CATDS: 9.5654152520578493E-3) was 979 nM. For the same compound, the potency estimated from few doses (LATS1; compound concentrations: 100 nM and 1000 nM (sheet 'Samples'), CATDS: 9.3348582894500695E-3) was 1060 nM, the potency estimated from few doses (MARK3; compound concentrations: 100 nM and 1000 nM (sheet 'Samples'), CATDS: 1.24991581563988E-2) was 470 nM and the potency estimated from few doses (MARK4; compound concentrations: 100 nM and 1000 nM (sheet 'Samples'), CATDS: 1.39607166136132E-2) was 364 nM. The potency estimated from few doses (PKN1; compound concentrations: 100 nM and 1000 nM (sheet 'Samples'), CATDS: 8.6733801464620904E-3) was 1380 nM, the potency estimated from few doses (PLK4; CATDS: 1.0301359054319901E-2) was 780 nM and the potency estimated from few doses (PRKAG1; compound concentrations: 100 nM and 1000 nM (sheet 'Samples'), CATDS: 1.1132465742589101E-2) was 629 nM. It also gave a potency estimated from few doses (PRKCD; compound concentrations: 100 nM and 1000 nM (sheet 'Samples'), CATDS: 1.35004304297044E-2) of 393 nM, a potency estimated from few doses (PRKD3; compound concentrations: 100 nM and 1000 nM (sheet 'Samples'), CATDS: 1.3161717541215199E-2) of 416 nM and a potency estimated from few doses (PTK2B; CATDS: 0.14676588130533899) of 7.85 nM. It also gave a potency estimated from few doses (PTK2; CATDS: 1.26908044815701E-2) of 453 nM, a potency estimated from few doses (RIOK2) of 1810 nM and a potency estimated from few doses (RPS6KA6; CATDS: 1.2402205913088901E-2) of 478 nM. It also gave a potency estimated from few doses (SIK2; compound concentrations: 100 nM and 1000 nM (sheet 'Samples'), CATDS: 1.23582822640132E-2) of 483 nM and a potency estimated from few doses (STK4; compound concentrations: 100 nM and 1000 nM (sheet 'Samples'), CATDS: 2.0109118463760199E-2) of 175 nM.
